From PubChem
Luc counter = blocks Kinase-Glo luciferase, a counter-screen artifact | Q27757 | Kinase-Glo luciferase, ATP luminescence, 8 min | Potency, µM (doses to about 38.3 µM), without a hit: top-dose activity change, negative = inhibition, actives largely listed as inhibitors | hit rate 0.28% among 200,000 | AID 1379; further: on the % scale 0 is the no-effect control and ±100 the full control effect; nearly all actives have a fitted effect of over 60% in size
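Light output from Kinase-Glo luciferase with luciferin and 10 uM ATP in 50 mM imidazole pH 7.2, KCl, MgCl2, Tween 20, BSA; compound pin-delivered, 8-min ambient incubation, then luminescence read.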
ELG1 genotoxic = inducers of genotoxicity in HEK293T ELG1-luciferase cells | HEK293T ELG1-luciferase reporter, luminescence, 16 h | Potency, µM (titrated, usually from 46 µM), without a hit: at the top dose activity change, positive = activation, usual class: activators | hit rate 1.3% among 330,000; further: % of control where 0% means no effect; nearly all actives have a fitted effect of over 60% in size
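Step 1: seed 2,000 HEK293T ELG1-luciferase cells per well. Step 2: add compound or DMSO, incubate 16 hr at 37 °C. Step 3: ONE-Glo, 30 min at room temperature, read luminescence.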
Rab9 promoter act = activators of Rab9 promoter; Huh7 Rab9 promoter-luciferase reporter, luminescence, 24 h; hit rate 2.8% among 320,000; Potency, µM (top dose mostly 9.22 µM), for inactives: at the top dose activation, negative = inhibition, hits mostly activators; further: % of control where 0% means no effect; nearly all actives have a fitted effect of over 60% in size
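Luciferase signal after 10 min detection reagent at ambient indicates Rab9 promoter upregulation; stably transfected Huh7 cells were treated 24 h with compound in DMSO at 37 °C, 5% CO2.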
FLuc counter = counter-screen for miR-21 project: firefly luciferase inhibitors or activators; P08659; purified FLuc, Km substrates, luminescence inhibition; Potency, µM (titrated, usually from 57.5 µM), for the others: top-dose activity change, negative = inhibition, usual class: inhibitors; hit rate 6.9% among 360,000; AID 588342;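 further: plate controls were vehicle for no effect and reference inhibitor for full effect; nearly all actives have a fitted effect of over 55% in size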
Target sequence (P08659 whole entry, looked up): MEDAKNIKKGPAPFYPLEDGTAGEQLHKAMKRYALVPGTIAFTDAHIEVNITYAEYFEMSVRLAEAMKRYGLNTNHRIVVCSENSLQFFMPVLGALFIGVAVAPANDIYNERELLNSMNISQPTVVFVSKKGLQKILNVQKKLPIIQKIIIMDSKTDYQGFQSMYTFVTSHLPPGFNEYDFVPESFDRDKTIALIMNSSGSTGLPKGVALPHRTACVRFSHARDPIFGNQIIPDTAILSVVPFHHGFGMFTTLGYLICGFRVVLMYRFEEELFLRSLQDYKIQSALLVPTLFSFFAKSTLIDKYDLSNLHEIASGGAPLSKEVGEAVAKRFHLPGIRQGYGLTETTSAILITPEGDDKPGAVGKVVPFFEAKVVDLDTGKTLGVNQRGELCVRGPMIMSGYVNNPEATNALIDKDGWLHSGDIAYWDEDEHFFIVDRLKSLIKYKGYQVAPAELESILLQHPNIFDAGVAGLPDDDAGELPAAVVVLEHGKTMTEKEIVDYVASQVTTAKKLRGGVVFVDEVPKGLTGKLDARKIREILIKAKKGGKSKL
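Purified P. pyralis luciferase, 10 nM final, with Km-level 10 uM D-luciferin and 10 uM ATP in 50 mM Tris acetate pH 7.5, 10 mM Mg acetate, 0.01% Tween-20, 0.05% BSA; 6-point qHTS titration about 60 µM downward; luminescence read.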
SMN2 splice up = SMN2 splice variant enhancement; hit rate 2.8% among 210,000; HEK293 SMN2-luciferase splicing reporter, luminescence, 30-36 h; Potency, µM (top dose mostly 46.1 µM), inactives show top-dose activity change, positive = activation, hits mostly activators; AID 1458; further: % of control where 0% means no effect; nearly all actives have a fitted effect of over 55% in size
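HEK293 cells carry an SMN2 minigene-luciferase reporter in which exon 7 inclusion puts luciferase in frame. Cells were seeded at 2000 cells/well, attached for 10-12 hours, then exposed to compounds for 30-36 hours at 37C before ONE-Glo luminescence.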
NPC1 promoter act = NPC1 promoter activation. hit rate 2.4% among 320,000. Potency, µM (doses to about 9.22 µM), inactives show at the top dose activation, hits mostly activators. AID 485313. Huh7 NPC1 promoter luciferase reporter, 24 h; further: % of control where 0% means no effect; nearly all actives have a fitted effect of over 60% in size
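NPC1 promoter–luciferase Huh7 cells; 24 h compound; luminescence.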
* = called active by the depositor; ? = inconclusive; . = no result shown; [ ] = remark or other dose. An excerpt weighted towards active compounds, which were near 7.5% of everything screened. The call rests on the fitted dose curve; in most records, active means well fitted curve in the direction sought with a large enough effect; inconclusive means small, poorly fitted or top-dose-only effect, or another doubt; inactive means no such curve, though single readings can be large; an effect the other way counts as inactive or inconclusive. Potency means the concentration at half of the fitted maximal effect.

SMILES	Luc counter	ELG1 genotoxic	Rab9 promoter act	FLuc counter	SMN2 splice up	NPC1 promoter act
O=C(NOCc1ccccc1)c1ccc(Cl)cc1Cl	.	?	0.4µM*	1.3µM*	.	0.56µM*
CCCNC(=O)OCCC12CC3CC(CC(C3)C1)C2	-2%	?	17%	12µM*	7%	16%
COc1ccc2[nH]cc(CCNC(=O)c3cnn(-c4ccc(C)cc4)c3C3CCN(C(=O)OC(C)(C)C)CC3)c2c1	.	.	.	-2%	.	.
CCOc1ccc(-c2nnc(SCC(=O)NCc3ccccc3Cl)o2)cc1	.	.	.	17µM*	.	.
O/N=C/c1ccc(OCc2ccccc2F)c(Cl)c1	-4%	5.2µM*	1.6µM*	2.7µM*	7.9µM*	?
Cc1nnc(SCC(=O)Nc2cc(Cl)ccc2Cl)n1CC1CCCO1 (stereo unspecified)	.	5%	2%	-1%	.	-5%
Cc1ccc(S(=O)(=O)N2CCC3(CC2)OCCO3)cc1	.	-2%	-3%	0%	.	-1%
CCOc1ccc(N=C2NC(=O)CS2)cc1	.	-6%	-1%	12%	.	2%
NC(=O)N1CCN(C(=O)c2ccco2)CC1	-6%	-1%	-2%	0%	14%	1%
CCOc1ccc(-c2nc(-c3cccnc3)no2)cc1	-11%	?	0.56µM*	0.95µM*	1µM*	0.63µM*
O=C(O)/C=C/c1cn(-c2ccccc2)nc1-c1cc2ccccc2o1	.	4%	0%	15µM*	.	-2%
CCOc1ncccc1C(=O)Nc1ccc(-c2cn3ccsc3n2)cc1	10%	1%	2%	2%	-32%	-1%
COc1ccc([C@@H](C)C(=O)c2ccc(O)cc2O)cc1	2%	.	.	.	-13%	.
Cc1ccc(S(=O)(=O)n2nc(-c3ccco3)nc2NCc2ccc(N(C)C)cc2)cc1	.	.	.	0%	.	.
CC1CN(CC(O)COc2ccc(C#N)cc2)CCN1CC(O)COc1ccc(C#N)cc1 (stereo unspecified)	.	-18%	-10%	0%	.	-10%
Cc1cc(C(=O)COC(=O)c2ccc(Br)o2)c(C)n1Cc1ccco1	0%	?	3.2µM*	2.7µM*	-5%	26%
Nc1nc(CSc2ncn(-c3ccccc3)n2)cs1	-1%	?	1.3µM*	11µM*	16µM*	2µM*
O=C(Nc1cc2c(cc1C(=O)O)OCCCO2)c1ccc(C(F)(F)F)cc1	.	18µM*	2.8µM*	13µM*	.	4µM*
CCN1CCN(c2cc(C)c3cc(NC(=O)CCC(=O)N4CCN(c5ccccc5OC)CC4)ccc3n2)CC1	.	2%	5%	15µM*	.	14%
Cc1c(NC(=O)c2ccc3c(c2)C(=O)N(CC2CCCO2)C3=O)cccc1C(=O)O (stereo unspecified)	1%	2%	1%	15µM*	15%	-3%
COc1cccc(-c2nnc(SCC(=O)N3CCOCC3)o2)c1	0%	10%	4µM*	?	21%	?
Cc1ccc2[nH]c(=O)c3cc(C(=O)NCCCN4CCC(C)CC4)sc3c2c1	.	.	.	-1%	14%	.
O=C(Nc1ccccc1C(=O)O)c1cccc(NC(=O)c2ccccc2Cl)c1	.	-2%	10%	19µM*	.	4%
COC(=O)c1ccc(COc2ccccc2/C=C/C(=O)c2ccc(OCC(=O)O)cc2)cc1	.	-5%	3%	5.4µM*	.	0%
CNC(=O)[C@@H](Cc1ccccc1)N(C)C(=O)[C@@H](Cc1ccc2ccccc2c1)N(C)C(=O)/C=C/CC(C)(C)N	-3%	.	.	.	8%	.
SMILES	Luc counter	ELG1 genotoxic	Rab9 promoter act	FLuc counter	SMN2 splice up	NPC1 promoter act
COc1ccccc1/C=N/NC(=O)c1sc(C)nc1C	-2%	-1%	-5%	?	-3%	-9%
COc1ccc(C2=CSC3=NNC4(CCCCC4)NN23)cc1	3%	9%	?	?	5%	-11%
COC(=O)c1sccc1-c1ccc(C(=O)Nc2ccccc2)o1	-4%	?	2.2µM*	7.6µM*	?	3.5µM*
CCOC(=O)Cc1csc(SC(C)C(=O)NC2CCCCC2C)n1 (stereo unspecified)	.	-1%	-5%	-1%	.	-7%
CCCCC1CCC(c2nc(-c3ccccn3)no2)CC1 (stereo unspecified)	-6%	?	?	2.7µM*	11µM*	?
O=C(c1ccc(F)cc1)n1nc(-c2cccnc2)nc1NCc1ccccc1	.	.	.	-3%	13%	.
CC(C)Oc1ccc(/C=N/NC(N)=S)cc1	-1%	17%	?	15µM*	?	?
Cc1ccccc1OCc1nc2c3cnn(-c4ccccc4Br)c3ncn2n1	.	.	.	?	1%	.
CN1c2ccccc2C(=O)/C(=C\Nc2ccc(F)cc2)S1(=O)=O	.	-2%	-1%	12µM*	.	-6%
C/C(NC(=O)c1ccccc1)=C1/C(=O)CC2C1C2(C)C (stereo unspecified)	-9%	?	?	15µM*	-4%	29%
CCOC(=O)C1=C(C)NC(=O)N[C@@H]1c1coc2cc(C)cc(C)c2c1=O	-2%[7.66 µM]	.	.	.	0%[9.22 µM]	.
Cc1ccc2c(c1)cc1c(=O)n(Cc3ccccc3Cl)nc(C)n12	.	.	.	2%	14%	.
CCSc1nc2ccccc2[nH]1	-2%	-7%	-9%	-8%	15%	6%
CCOC(=O)N1CCN(C(=O)c2ccc3oc(CCCc4ccccc4)nc3c2)CC1	.	?	1.6µM*	6µM*	.	1.6µM*
CC(C)C[C@H](NC(=O)[C@H](Cc1ccccc1)n1c(=O)[nH]c2ccccc2c1=O)C(=O)N1CCC[C@@H]1C(=O)O	.	5%	-3%	1%	.	2%
CSCC[C@H](NC(=O)[C@H](Cc1ccccc1)NC[C@@H](NC[C@@H](N)CS)C(C)C)C(=O)O	.	.	.	.	11%	.
CCOC(=O)N1CCN(S(=O)(=O)N2CCCC(C(=O)NCc3cc(OC)ccc3OC)C2)CC1 (stereo unspecified)	.	.	.	-2%	.	.
CC(=O)N/C(=C\c1ccccc1)C(=O)OC(C)C(=O)Nc1ccccc1F (stereo unspecified)	.	-5%	4%	0%	.	1%
CCOC(=O)N1CCN(C(=O)c2nc3ccccc3s2)CC1	-2%	?	13%	19µM*	?	16%
O=C(CC1C(=O)NCCN1C(=O)Nc1ccccc1)Nc1cc(Cl)cc(Cl)c1 (stereo unspecified)	.	-3%	-4%	-12%	.	-2%
CSc1ncc(C(=O)N2CCN(c3ccc(Cl)cc3)CC2)c(C)n1	.	.	.	-3%	.	.
Cc1ccc(N/C=C/C(=O)c2cccs2)cc1C	-18%	?	3.5µM*	0.19µM*	2.2µM*	24%
